From PubChem BioAssay (NCATS)
Results filed as inconclusive are left out. A call without a number means that no potency is given here. Unmarked numbers belong to inactive results. Activity calls are given as the source filed them. Calls follow the shape of the dose curve; as a rule, active = well fitted cell-killing curve with a large enough effect; inconclusive = small, poorly fitted or top-dose-only effect, or effect the other way; inactive = flat fitted curve, though single readings scatter.

Assays:
Tov-21-G = experiment: Primary qHTS to identify gynecologic anti-cancer compounds using libraries of approved drugs and bioactive compounds (AID 1345084); details: Gynecologic cancer cell panel viability, ATPlite luminescence, 48 h; series mostly up to 57.5 µM; also: nearly all actives have a fitted effect of over 55% in size
Summary of the method: (§1)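 ATP-based viability (ATPlite), 1,000 cells/well, 16 h pre-incubation, 48 h compound at 37 C, 5% CO2, 15 min RT before read.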

Tov112D = experiment: as above; details: Gynecologic cancer cell panel viability, ATPlite luminescence, 48 h; series mostly up to 57.5 µM
Summary of the method: as §1

Compound | Potency (Tov-21-G) | Potency (Tov112D) | activity change, negative = cytotoxicity (Tov-21-G) | activity change, negative = cytotoxicity (Tov112D)
Cc1nc2ccccc2c(-c2ccc3c4c(ccnc24)CCO3)c1[C@H](OC(C)(C)C)C(=O)O | inactive | inactive |  | 
O=C(O)c1ccnc2cc(-c3nc4ccccc4n3CCN3CCCCC3)sc12 | inactive | inactive |  | 
C[C@@H]1CC[C@]2(C(=O)O)CC[C@]3(C)C(=CCC4[C@@]5(C)C[C@@H](O)[C@@H](O)C(C)(C)C5CC[C@]43C)C2[C@]1(C)O (stereo not given in full) | inactive | inactive |  | 
CC(=O)O[C@@H]1C(O)C[C@@]2(C)C(CC[C@@H](C)C23Cc2c(O)cc4c(c2O3)CNC4=O)C1(C)C (stereo not given in full) | inactive | inactive |  | 
COCC1OC(n2cnc3c(=O)[nH]cnc32)C(O)C1O (stereo not given) | inactive | inactive |  | 
CC1(C)C=Cc2c(ccc3c2N=C2C(C)(C)[C@@H]4C[C@]56CCCN5C(=O)[C@@]4(C[C@]23O)NC6=O)O1 | inactive | inactive |  | 
O=C(/C=C/c1ccc(O)cc1)O[C@@H]1C[C@@](O)(C(=O)O)C[C@@H](O)[C@@H]1O | inactive | inactive |  | 
C/C=C(/C)C(=O)OC1C(OC(C)=O)C23C(O)OC4(CCC5C6(C)CCC(OC7OC(C(=O)O)C(O)C(OC8OC(CO)C(O)C(O)C8OC8OC(C)C(O)C(O)C8OC8OCC(O)C(O)C8O)C7OC7OC(CO)C(O)C(O)C7O)C(C)(C)C6CCC5(C)C4(C)CC2OC(C)=O)C3CC1(C)C (stereo not given) |  |  | -4.78% [at 6.55 µM] | 1.18% [at 6.55 µM]
CC1CCC2(C(=O)O)CCC3(C)C(=CCC4C5(C)C[C@@H](O)[C@@H](O)C(C)(CO)C5CCC43C)C2C1(C)O (stereo not given in full) | inactive | inactive |  | 
CC1(C)CCCC2(C)c3c4c(c(=O)oc(=O)c3=CCC12)=CCC1C(C)(C)CCCC41C (stereo not given) | inactive | inactive |  | 
CC(C)(O)C1OC1C1=CC(=O)C2(C)OC2C1O (stereo not given) | inactive | inactive |  | 
C[C@]1(C2CCCC2)Cc2cc(OCC(=O)O)c(Cl)c(Cl)c2C1=O | inactive | inactive |  | 
CC1C2=CC(=O)OC2(O)CC2C1C(OC(=O)c1ccccc1)C(OC(=O)c1ccccc1)C1(O)C2(C)CCC(O)C1(C)C(=O)O (stereo not given) | inactive | inactive |  | 
O=C1C[C@@]2(C(=O)N1)C(=O)N(Cc1ccc(Br)cc1F)C(=O)c1cccn12 | inactive | inactive |  | 
CC(O)C1NC(=O)C2CCCN2C1=O (stereo not given) | inactive | inactive |  | 
CCC(C)C1NC(=O)C2C(C)CCN2C(=O)C(CC(O)CO)OC(=O)CCNC(=O)C(C)N(C)C(=O)C(C(C)C)N(C)C1=O (stereo not given) | inactive | inactive |  | 
COc1ccc([C@H]2OC[C@H]3[C@@H]2CO[C@@H]3c2ccc(O[C@@H]3O[C@H](CO)C(O)[C@H](O)[C@H]3O)c(OC)c2)cc1OC (stereo not given in full) | inactive | inactive |  | 
O=c1[nH]ccc2nc(-c3ccc(CN4CCC(c5nc(-c6ccccn6)n[nH]5)CC4)cc3)c(-c3ccccc3)cc12 | inactive | inactive |  | 

Compound | Potency (Tov-21-G) | Potency (Tov112D) | activity change, negative = cytotoxicity (Tov-21-G) | activity change, negative = cytotoxicity (Tov112D)
Cc1ccc(COC(=O)N2CC[C@@H](CNc3ncccn3)[C@@H](F)C2)cc1 | inactive | inactive |  | 
C=CC1(C)C=C2CC[C@H]3[C@@](C)(C(=O)O)CCC[C@]3(C)C2CC1 (stereo not given in full) | inactive | inactive |  | 
NC(=O)C(O[C@@H]1O[C@H](CO[C@@H]2O[C@H](CO)[C@@H](O)[C@H](O)[C@H]2O)[C@@H](O)[C@H](O)[C@H]1O)c1ccccc1 (stereo not given in full) | inactive | inactive |  | 
COc1ccc(OC)c(C2C(C#N)=C(N)Oc3n[nH]c(-c4ccc5ccccc5c4)c32)c1 (stereo not given) | inactive | inactive |  | 
O=C(O)c1cccc(CN2C(=O)/C(=C(\c3ccccc3)c3ccc(Cl)cc3)c3ccccc32)c1 | inactive | inactive |  | 
CC(=O)NC(Cc1c[nH]c2ccccc(=O)c12)C(=O)O (stereo not given) | inactive | inactive |  | 
C[C@@H]1[C@H]2[C@H](O[C@@H]3O[C@H](CO)[C@@H](O)[C@H](O)[C@H]3O)OC=C(C(=O)O)[C@H]2C[C@@H]1OC(=O)/C=C/c1ccc(O)cc1 | inactive | inactive |  | 
COc1ccc(C(=O)CC(=O)O)c2c1C=CC(C)(C)O2 | inactive | inactive |  | 
O=C1NC(=O)/C(=C/c2cccc(C(F)(F)F)c2)S1 | inactive | inactive |  | 
CCCCC(=O)N1c2ccccc2NC2=C(C(=O)CCC2)C1c1ccccc1Cl (stereo not given) | inactive | inactive |  | 
C/C=C/C=C/C=C/C(=O)O[C@@H]1[C@@H](OC)C2=C(C(=O)N(C(CCC(=O)O)C(=O)O)C2)[C@@]2(C)CCCC(C)(C)[C@H]12 (stereo not given in full) | inactive | inactive |  | 
C/C=C(\C)C(=O)OC[C@H]1O[C@H](O[C@H]2O[C@H](CO)[C@@H](O)[C@H](O)[C@H]2O[C@@H]2O[C@H](CO)[C@@H](O)[C@H](O)[C@H]2O)[C@H](O[C@@H]2O[C@H](CO)[C@@H](O)[C@H](O)[C@H]2O)[C@@H](O)[C@@H]1O | inactive | inactive |  | 
CCCCOc1nc(N)c2c(n1)N(Cc1cccc(CN3CCCC3)c1)CC(=O)N2 | inactive | inactive |  | 
CC1=C[C@H](O)[C@H]2C(C)(C)CCC[C@]2(C)[C@@]1(O)CO | inactive | inactive |  | 
OCC1OC(Oc2cc(O)cc(/C=C/c3ccc(OC4OC(CO)C(O)C(O)C4O)cc3O)c2)C(O)C(O)C1O (stereo not given) | inactive | inactive |  | 
COc1cc(C2Oc3c(OC)cc(CCCO)cc3C2CO)ccc1O (stereo not given) | inactive | inactive |  | 
C/C=C/C=C/C=C/C(=O)O[C@@H]1C=C(CO)[C@](O)(CO)[C@@]2(C)CCCC(C)(C)[C@H]12 | inactive | inactive |  | 
